The values that follow come from PubChem BioAssay (Tox21).

A short description of assay [1]: Nuclear factor erythroid 2-related factor 2/antioxidant responsive element (Nrf2/ARE) small molecule agonists: qHTS cell viability counter screen in human keratinocytes (AID 1919968; active = well fitted curve in the direction sought with a large enough effect in the repeat runs; an effect the other way counts as inactive or inconclusive; note: nearly all actives have a fitted effect of over 55% in size; note: potency is the fitted concentration of half-maximal effect). The method, boiled down: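 After a 5 h attachment period, ARE-reporter keratinocytes were dosed with compounds in DMSO and then cultured 23 h at 37 C. Cell viability came from CellTiter-Fluor signal read after a further 1 h.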

Assay [2] in a line: Nuclear factor erythroid 2-related factor 2/antioxidant responsive element (Nrf2/ARE) small molecule agonists: luciferase reporter gene qHTS assay in human keratinocytes (AID 1919969). Note: nearly all actives have a fitted effect of over 35% in size. Background: In a reporter assay the amount or activity of a reporter protein is the signal.
The target of assay [3] is Gonadotropin-releasing hormone receptor (Homo sapiens) (UniProt P30968). The assay can be described thus: Human gonadotropin-releasing hormone receptor (GnRHR) small molecule agonists, calcium flux assay in GnRHR-HEK293 cells (AID 1920063). Note: nearly all actives have a fitted effect of over 35% in size. Put shortly:
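We seeded human GnRHR-expressing HEK293 cells for 18 hours, loaded them with calcium dye for an hour at 37 C, added test compounds, and recorded fluorescence intensity kinetically for three minutes.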
In general terms: Calcium assays in cells follow changes in intracellular calcium, usually with a dye or a luminescent sensor.

Assay [4] has as its target KiSS-1 receptor (Homo sapiens) (UniProt Q969F8). The assay can be described thus: Human kisspeptin (KISS1R) small molecule agonists, calcium flux assay in KISS1R-HEK293 cells (AID 1920064; active = well fitted curve in the direction sought with a large enough effect in the repeat runs; an effect the other way counts as inactive or inconclusive). The method, boiled down: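 Kinetic calcium assay, 1 s sampling over 3 min at Ex/Em 480/540, in HEK293 cells engineered with human KISS1R; compounds delivered in DMSO after 1 h dye loading.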

The nature of assay [5]: G protein-coupled receptor (GPCR) small molecule agonists, calcium flux assay: HEK293 wild type cell line counter screen (AID 1920065). The method, boiled down: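 Calcium-sensitive dye, loaded 1 h at 37 C into cells cultured 18 h, reports compound-evoked calcium release as fluorescence (Ex/Em 480/540), measured over 3 min. Agonist mode; 15-point titrations, triplicate.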

Assay [6] is described as follows: p53 small molecule agonists, cell-based qHTS assay with human liver microsomes (AID 1963577).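 Note: p53 response element beta-lactamase reporter cells with liver microsomes plus NADPH.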 Put shortly:
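With metabolic activation: human liver microsomes (0.5 mg/mL final) plus NADPH (0.5 mg/mL final) added alongside compounds to p53RE-bla cells; 16 h 37 C exposure; beta-lactamase read by LiveBLAzer fluorescence.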
A general note: In qHTS, concentration-response curves come from the screen itself.

Assay [7] in a line: p53 small molecule agonists, cell-based qHTS assay with rat liver microsomes (AID 1963578). Put shortly: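 Metabolic activation by rat liver microsomes and NADPH, each 0.5 mg/mL final, added right after compounds to p53RE-bla reporter cells (4,000/well, plated 5 h earlier). 16 h at 37 C, then LiveBLAzer substrate for 2 h at room temperature in the dark; fluorescence read-out.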

The nature of assay [8]: p53 small molecule agonists, cell-based qHTS assay with human liver microsomes: qHTS cell viability counter screen (AID 1963579). Note: nearly all actives have a fitted effect of over 45% in size. The method, boiled down:
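Metabolic activation used human liver microsomes and NADPH, both 0.5 mg/mL final, over 16 hours at 37 C on p53RE-bla cells (4,000/well). Cytotoxicity measured by CellTiter-Glo luminescence, 30 min at room temperature.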

The nature of assay [9]: p53 small molecule agonists, cell-based qHTS assay with rat liver microsomes: qHTS cell viability counter screen (AID 1963580). Note: nearly all actives have a fitted effect of over 45% in size. Note: potency is the fitted concentration of half-maximal effect. The method, boiled down: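 Intracellular ATP, by CellTiter-Glo luminescence, defines viability. HCT-116 p53RE-bla cells, 4,000 per well, were compound-treated in the presence of rat liver microsomes and NADPH for 16 h at 37 C.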
Assay [10] in a line: p53 small molecule agonists, cell-based qHTS assay: qHTS cell viability counter screen (AID 1963581). Note: nearly all actives have a fitted effect of over 45% in size. Put shortly:
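Following 5 h attachment, HCT-116 p53RE-bla cells took up compound for 16 h at 37 C; the reporter was read with B/G FRET substrate (2 h RT), and viability then via CellTiter-Glo ATP luminescence.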

Assay [11] in a line: p53 small molecule agonists, cell-based qHTS assay (AID 1963582; active = well fitted activation curve with a large enough effect in the signal ratio in the repeat runs, not every such curve was filed as active; the % refers to the signal ratio). Put shortly: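 In this cell-based concentration-response screen, a p53 response element drives beta-lactamase; cells received DMSO-borne compounds after 5 h culture and were incubated a further 16 h before FRET substrate development.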
In assay [12] the target is 5-hydroxytryptamine receptor 2A (Homo sapiens) (UniProt P28223). Kind of assay: 5-hydroxytryptamine receptor 2A (HTR2A) small molecule antagonists, cell-based qHTS assay (AID 1963586). Note: nearly all actives have a fitted effect of over 45% in size. The method, boiled down:
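Antagonist-mode intracellular calcium assay: DOI (4 nM) added after 5 min compound pre-incubation at room temperature to dye-loaded HTR2A-CHO cells. Fluorescence followed for 3 min, sampled every second.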

Assay [13] shares this target. The assay can be described thus: 5-hydroxytryptamine receptor 2A (HTR2A) small molecule agonists, cell-based qHTS assay (AID 1963587). Note: nearly all actives have a fitted effect of over 30% in size. The method, boiled down:
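Kinetic calcium-flux fluorescence (2 min, 1 sec intervals) after compound addition in agonist mode. HTR2A-CHO cells were cultured 18 h, then dye-loaded 1 h at 37 C.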

Assay [14] addresses Muscarinic acetylcholine receptor M1 (Homo sapiens) (UniProt P11229). The assay can be described thus: Cholinergic receptor muscarinic 1 (CHRM1) small molecule antagonists, cell-based qHTS assay (AID 1963588). Note: nearly all actives have a fitted effect of over 40% in size. Put shortly:
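CHRM1-CHO calcium-flux assay, antagonist mode. Cells were seeded 18 h, dye-loaded 1 h at 37 C and given compound for 5 min at RT, then acetylcholine was added at 50nM. FDSS fluorescence was read 3 min; 15 concentrations, three runs.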

The target is the same in assay [15]. Kind of assay: Cholinergic receptor muscarinic 1 (CHRM1) small molecule agonists, cell-based qHTS assay (AID 1963589). Note: nearly all actives have a fitted effect of over 35% in size. The method, boiled down: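 Measures agonist-induced intracellular calcium rise. Stable human CHRM1 CHO line, 1 h dye load at 37 C, compounds from DMSO, kinetic fluorescence read.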
A short description of assay [16]: cAMP Responsive Elements (CRE) small molecule agonists, cell-based qHTS assay (AID 1963590). The method, boiled down:
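A CRE-responsive beta-lactamase reporter in HEK 293T cells was used. Treatment ran 3 h at 37 C; detection used LiveBLAzer B/G FRET substrate for 2 h at room temperature.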

Assay [17] can be described thus: cAMP Responsive Elements (CRE) small molecule antagonists, cell-based qHTS assay (AID 1963591; active = well fitted inhibition curve with a large enough effect in the signal ratio in the repeat runs, not every such curve was filed as active; the % refers to the signal ratio). The method, boiled down:
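HEK293T cells carrying a CRE-driven beta-lactamase reporter receive compound and NKH477 (0.25 uM final) for 3 h. Fluorescence from LiveBLAzer B/G FRET substrate is read after 2 h at room temperature.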

For assay [18], the target named is Beta-2 adrenergic receptor (Homo sapiens) (UniProt P07550). Kind of assay: Adrenergic beta2 receptor (ADRB2) small molecule antagonists, cell-based qHTS assay (AID 1963592). Note: series mostly up to about 92 µM; nearly all actives have a fitted effect of over 50% in size. The method, boiled down: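 Cells (CHO, stable ADRB2 overexpression) incubated 18-20hr at 37C; compounds added from DMSO; agonist mix (1nM isoproterenol, 100uM IBMX, 25uM Ro-20-1724) added; 0.5hr RT; d2-cAMP and anti-cAMP-cryptate added; 1hr RT; 665/615 nm read.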

Assay [19] has as its target D(2) dopamine receptor (Homo sapiens) (UniProt P14416). Kind of assay: Dopamine D2 receptor (DRD2) small molecule agonists, cell-based qHTS assay (AID 1963594). Note: nearly all actives have a fitted effect of over 35% in size. Put shortly:
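cAMP accumulation in DRD2-HEK293 cells measured by HTRF after 1 h detection; compounds added 10 min before NKH477 (200nM […]) forskolin-analogue stimulation, 30 min at room temperature, with Ro20-1724 present at 0.1 mM final.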

For assay [20] the target is unchanged. The assay can be described thus: Dopamine D2 receptor (DRD2) small molecule antagonists, cell-based qHTS assay (AID 1963595; active = well fitted inhibition curve with a large enough effect in the signal ratio in the repeat runs, with a control signal flat; the % refers to the signal ratio). The method, boiled down:
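HEK293 cells stably expressing DRD2, preincubated with 0.1 mM Ro20-1724 and compounds 10 min, were stimulated with 200 nM NKH477 plus 12 nM quinpirole for 30 min at room temperature; cAMP measured by HTRF (665/620 nm).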

Molecules are shown by their SMILES. Results filed as inconclusive are left out. More than one record can exist for a structure, and the calls need not agree. Activity calls are given as the source filed them. Unless noted, calls come from the whole dose curve.

Chain of Muscarinic acetylcholine receptor M1 (Homo sapiens) (P11229 whole entry, looked up): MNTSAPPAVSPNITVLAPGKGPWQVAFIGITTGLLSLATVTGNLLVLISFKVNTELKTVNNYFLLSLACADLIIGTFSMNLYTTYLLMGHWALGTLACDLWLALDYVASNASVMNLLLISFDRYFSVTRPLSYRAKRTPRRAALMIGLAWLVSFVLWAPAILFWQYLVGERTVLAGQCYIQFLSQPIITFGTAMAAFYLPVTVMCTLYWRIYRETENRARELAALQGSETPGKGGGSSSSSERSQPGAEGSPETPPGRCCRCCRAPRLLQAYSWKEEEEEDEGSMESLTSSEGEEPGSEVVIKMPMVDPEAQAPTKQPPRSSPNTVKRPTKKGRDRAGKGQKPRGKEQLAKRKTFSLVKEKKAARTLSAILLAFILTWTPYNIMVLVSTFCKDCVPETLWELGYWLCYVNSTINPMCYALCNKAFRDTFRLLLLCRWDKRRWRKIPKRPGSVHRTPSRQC
Chain of Gonadotropin-releasing hormone receptor (Homo sapiens) (P30968 whole entry, looked up): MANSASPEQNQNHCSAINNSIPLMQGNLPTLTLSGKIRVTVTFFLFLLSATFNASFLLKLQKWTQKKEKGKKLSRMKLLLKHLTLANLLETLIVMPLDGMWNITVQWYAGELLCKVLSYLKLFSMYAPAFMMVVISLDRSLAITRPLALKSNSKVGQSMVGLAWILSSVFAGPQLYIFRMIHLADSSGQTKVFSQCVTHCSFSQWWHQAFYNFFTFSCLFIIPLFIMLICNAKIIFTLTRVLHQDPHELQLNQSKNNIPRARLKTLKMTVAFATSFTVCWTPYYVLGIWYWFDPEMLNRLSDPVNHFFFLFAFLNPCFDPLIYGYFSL
Chain of D(2) dopamine receptor (Homo sapiens) (P14416 whole entry, looked up): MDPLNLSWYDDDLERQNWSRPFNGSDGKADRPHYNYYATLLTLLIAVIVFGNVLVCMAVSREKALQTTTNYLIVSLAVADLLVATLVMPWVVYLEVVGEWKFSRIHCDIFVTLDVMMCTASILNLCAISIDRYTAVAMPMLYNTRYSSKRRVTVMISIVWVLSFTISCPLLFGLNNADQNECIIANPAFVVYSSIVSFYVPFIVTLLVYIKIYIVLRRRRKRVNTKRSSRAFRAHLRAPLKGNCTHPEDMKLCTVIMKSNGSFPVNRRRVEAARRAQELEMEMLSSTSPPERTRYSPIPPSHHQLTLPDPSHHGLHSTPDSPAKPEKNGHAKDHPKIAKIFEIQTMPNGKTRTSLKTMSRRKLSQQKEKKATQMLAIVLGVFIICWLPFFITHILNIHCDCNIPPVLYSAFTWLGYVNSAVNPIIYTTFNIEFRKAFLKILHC
Chain of KiSS-1 receptor (Homo sapiens) (Q969F8 whole entry, looked up): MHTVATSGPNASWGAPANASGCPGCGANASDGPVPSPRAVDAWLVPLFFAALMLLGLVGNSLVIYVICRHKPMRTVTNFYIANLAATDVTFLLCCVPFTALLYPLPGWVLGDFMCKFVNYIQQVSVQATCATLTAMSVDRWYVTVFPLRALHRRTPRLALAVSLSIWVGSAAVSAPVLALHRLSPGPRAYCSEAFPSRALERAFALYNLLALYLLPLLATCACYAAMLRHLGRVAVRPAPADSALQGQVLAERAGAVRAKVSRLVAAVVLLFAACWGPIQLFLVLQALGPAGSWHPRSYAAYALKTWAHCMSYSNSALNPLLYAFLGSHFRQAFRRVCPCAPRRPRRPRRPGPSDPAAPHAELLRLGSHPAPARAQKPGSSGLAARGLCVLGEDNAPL
Chain of Beta-2 adrenergic receptor (Homo sapiens) (P07550 whole entry, looked up): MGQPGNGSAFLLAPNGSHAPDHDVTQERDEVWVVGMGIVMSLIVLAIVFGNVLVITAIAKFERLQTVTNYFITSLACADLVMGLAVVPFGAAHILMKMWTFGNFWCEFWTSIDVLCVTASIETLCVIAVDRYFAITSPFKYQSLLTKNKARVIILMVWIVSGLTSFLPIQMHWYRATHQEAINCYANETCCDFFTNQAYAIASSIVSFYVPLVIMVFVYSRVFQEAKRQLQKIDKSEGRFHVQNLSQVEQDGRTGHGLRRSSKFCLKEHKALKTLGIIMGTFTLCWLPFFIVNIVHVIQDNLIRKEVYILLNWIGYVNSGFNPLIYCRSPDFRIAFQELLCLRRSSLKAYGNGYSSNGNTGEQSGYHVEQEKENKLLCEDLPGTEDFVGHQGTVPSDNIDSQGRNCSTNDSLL
Chain of 5-hydroxytryptamine receptor 2A (Homo sapiens) (P28223 whole entry, looked up): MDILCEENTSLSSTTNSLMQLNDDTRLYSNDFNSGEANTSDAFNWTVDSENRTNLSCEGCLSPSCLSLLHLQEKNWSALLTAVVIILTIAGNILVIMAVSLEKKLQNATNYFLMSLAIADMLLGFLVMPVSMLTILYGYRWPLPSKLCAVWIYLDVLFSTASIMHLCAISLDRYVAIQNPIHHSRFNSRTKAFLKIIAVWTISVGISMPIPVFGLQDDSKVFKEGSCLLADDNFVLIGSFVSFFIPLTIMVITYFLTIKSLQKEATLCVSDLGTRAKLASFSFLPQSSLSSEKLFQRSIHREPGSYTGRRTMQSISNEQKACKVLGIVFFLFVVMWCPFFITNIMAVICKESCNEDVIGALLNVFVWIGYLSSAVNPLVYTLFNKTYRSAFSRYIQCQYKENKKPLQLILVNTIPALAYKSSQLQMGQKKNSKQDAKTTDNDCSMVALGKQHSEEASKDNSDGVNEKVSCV

With `COc1cc(/C=C/C(=O)O[C@H]2CC[C@]34C[C@]35CC[C@]3(C)[C@@H]([C@H](C)CCC=C(C)C)CC[C@@]3(C)[C@@H]5CC[C@H]4C2(C)C)ccc1O`, the Potency result in assay [1], in [2], in assay [3], in assay [4], in assay [5] and in assay [6] was “inactive” in each case. Further, the Potency result in [7], in assay [8], in assay [9], in assay [10], in assay [11] and in assay [12] was “inactive” throughout. Besides, the Potency entry in assay [13], in [14], in assay [15], in assay [16], in assay [17] and in assay [18] was “inactive” throughout. Moreover, the Potency entry in assay [19] and in assay [20] was “inactive” in each case.
Regarding `O=C(O)C1CCC(C(=O)O)CC1` (stereo unspecified), the Potency result in assay [1], in assay [2], in assay [3], in [4], in assay [5] and in assay [6] was “inactive” in each case. Also, the Potency entry in [7], in assay [8], in assay [9], in assay [10], in [11] and in assay [12] was “inactive” throughout. Besides, the Potency result in [13], in assay [14], in assay [15], in [16], in [17] and in assay [19] was “inactive” each time.
As for `COC(=O)c1ccc(C(=O)OC)cc1`, the Potency in assay [1] was 2.47 µM (active) and inactive; in [9], 18.5 µM (active) and inactive. For the same molecule, the Potency result in assay [2], in assay [3], in [4], in [5], in assay [6] and in assay [7] was “inactive” in each case. For the same molecule, the Potency entry in [8], in assay [10], in assay [11], in assay [12], in [13] and in [14] was “inactive” in each case. For the same molecule, the Potency entry in assay [15], in assay [16], in assay [17], in [18] and in [20] was “inactive” throughout.
`c1ccc2nccnc2c1`: the Potency result in assay [1], in assay [2], in [3], in assay [4], in assay [5] and in [6] was “inactive” in each case. In addition, the Potency entry in assay [7], in assay [8], in assay [9], in [10], in [11] and in assay [12] was “inactive” each time. Further, the Potency entry in [13], in [14], in assay [15], in [16], in [17] and in [18] was “inactive” in each case. Besides, the Potency entry in [20] was “inactive”.
Turning to `CCCCCCCCOCCC#N`, the Potency result in [1], in [2], in assay [3], in assay [4], in assay [5] and in assay [6] was “inactive” throughout. Besides, the Potency result in [7], in assay [8], in [9], in assay [10], in [11] and in assay [12] was “inactive” throughout. Further, the Potency entry in assay [13], in assay [14], in [15], in assay [16], in assay [17] and in assay [19] was “inactive” throughout. Besides, the Potency entry in assay [20] was “inactive”.
Consider `CC(N)CN` (stereo unspecified), for which the Potency result in [1], in [2], in assay [3], in [4], in assay [5] and in assay [6] was “inactive” each time. For the same molecule, the Potency result in assay [7], in assay [8], in assay [9], in assay [10], in assay [11] and in [12] was “inactive” throughout. In addition, the Potency result in assay [13], in [14], in assay [15], in assay [16] and in assay [19] was “inactive” in each case.
As for `CCCCCCCCCCCCCCCCCC(=O)OCC(CC)CCCC` (stereo unspecified), the Potency entry in assay [1], in assay [2], in assay [3], in assay [4], in assay [5] and in assay [6] was “inactive” in each case. Moreover, the Potency result in [7], in [8], in assay [9], in assay [10], in assay [11] and in [12] was “inactive” in each case. The Potency entry in assay [13], in assay [14], in assay [15], in assay [16], in assay [17] and in assay [19] was “inactive” each time. The Potency result in assay [20] is “inactive”.
